Among the test systems are T-47D breast; BT-549 breast; MDA-MB-435 melanoma; SW-620 colon; MCF7 breast; HCT-116 colon; HCC-2998 colon; KM12 colon.
What all share (assay): NCI-60 one-dose screen, 48 h (100 = growth as untreated, 0 = no growth, -100 = all killed)
What all share (details): 10 µM

Each structure is given as a SMILES string. This is part of a sample that, as a whole, favours compounds with a hit. Of some 83,000 tested, about 20% had one in any assay.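 Cell lines were cultured in 96-well plates, exposed to a single compound concentration, and assessed for percent growth 48 hours later.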 Unmarked numbers belong to inactive results. Calls of active or inactive are those of the source. The calls were made as follows: active = growth percent below 10; inactive = the rest.

For the compound `COc1cc(C(=O)n2nc(-c3cc(OC)c(OC)c(OC)c3)nc2N)cc(OC)c1OC`, the growth with T-47D breast is 77.1%; in the assay on BT-549 breast, 100%; in the assay with MDA-MB-435 melanoma it was 95.8%; with SW-620 colon, 99.9%; with MCF7 breast, 88.3%; in the assay on HCT-116 colon, 91.1%. Also, the growth with HCC-2998 colon was 94.9%; in the assay on KM12 colon, 102%.
With `COc1cc2c3c(n([C@@H]4CCOC4)c(=O)c2cc1OC)-c1cc2c(cc1C3=O)OCO2`, the growth was 21.7% in the assay with T-47D breast; 46.2% in the assay with BT-549 breast; 62.7% in the assay on MDA-MB-435 melanoma; 50.2% in the assay on SW-620 colon; 13.5% in the assay with MCF7 breast; 27.1% with HCT-116 colon. For the same compound, the growth was 70.9% in the assay with HCC-2998 colon and 62.4% in the assay on KM12 colon.
Turning to `CNC(=O)c1c(I)c(NC(C)=O)c(I)c(C(=O)O)c1I`, the growth in the assay with T-47D breast is 117%; with BT-549 breast, 113%; with MDA-MB-435 melanoma, 103%; with SW-620 colon, 102%; with MCF7 breast, 108%; in the assay with HCT-116 colon it was 121%. Also, the growth is 106% in the assay on HCC-2998 colon and 109% in the assay with KM12 colon.
For `CCn1c(CSc2nc3ccccc3c(=O)n2CCc2ccccc2)n[nH]c1=S`, the growth in the assay on T-47D breast was 73.3%; in the assay on BT-549 breast it was 72.3%; in the assay with MDA-MB-435 melanoma, 84.8%; in the assay on SW-620 colon it was 97.5%; with MCF7 breast, 84%; in the assay on HCT-116 colon, 65.5%. Moreover, the growth in the assay on HCC-2998 colon was 99%; in the assay on KM12 colon, 92.3%.
For `Nc1nc(Cn2c(-c3nonc3N)nc3ccccc32)nc(N2CCCCC2)n1`, the growth with T-47D breast was 83%; in the assay on BT-549 breast it was 89%; with MDA-MB-435 melanoma it was 39.2%; in the assay on SW-620 colon, 94.4%; in the assay with MCF7 breast it was 83.5%; with HCT-116 colon it was 87.7%. In addition, the results for the growth in the assay on HCC-2998 colon and with KM12 colon were 95.9% and 75.6%, respectively.
As to `O=C1Cc2cc(CCN3CCN(c4nsc5ccccc45)CC3)c(Cl)cc2N1`, the growth is 55.2% in the assay on T-47D breast; 92.6% in the assay with BT-549 breast; 90.9% in the assay on MDA-MB-435 melanoma; 92.9% in the assay with SW-620 colon; 86.1% in the assay on MCF7 breast; 98.8% with HCT-116 colon. Besides, the growth in the assay with HCC-2998 colon was 120%; in the assay on KM12 colon, 98.1%.
Consider `COc1cc(C(=O)/C=C/c2c[nH]c3ccccc23)cc(OC)c1OC`, for which the growth in the assay with T-47D breast is 63.2%; in the assay on BT-549 breast it was -9.31% (active); in the assay with MDA-MB-435 melanoma it was 7.59% (active); in the assay with SW-620 colon, 37.3%; in the assay with MCF7 breast, 12.5%; in the assay on HCT-116 colon, 12.2%. The growth with HCC-2998 colon is 19.6%; in the assay on KM12 colon it was 11.5%.
With `O=C(Nc1nc(-c2ccccc2)nc2c1sc(=S)n2-c1ccccc1)C(F)(F)F`, the growth in the assay with T-47D breast was 71.1%; in the assay with BT-549 breast it was 98.9%; with MDA-MB-435 melanoma, 99.8%; with SW-620 colon, 103%; in the assay with MCF7 breast, 87%; in the assay on HCT-116 colon it was 78.8%. For the same compound, the growth in the assay with HCC-2998 colon is 123%; with KM12 colon, 91.3%.
With `CS(=O)(=O)c1nccc(-c2c(-c3cccc(OCCc4ccccc4)c3)nc3sccn23)n1`, the growth in the assay with T-47D breast is 92.4%; in the assay on BT-549 breast, 116%; in the assay on MDA-MB-435 melanoma, 104%; with SW-620 colon, 98.2%; with MCF7 breast, 69.2%; in the assay with HCT-116 colon, 83.9%. The growth in the assay with HCC-2998 colon is 109%; with KM12 colon it was 104%.
As to `O=C1c2ccccc2-c2c1c1cccnc1c(=O)n2C[C@H](O)CO`, the growth was 59.6% with T-47D breast; 61.7% with BT-549 breast; 87.5% in the assay with MDA-MB-435 melanoma; 49.9% in the assay with SW-620 colon; 25.5% in the assay on MCF7 breast; 38.5% in the assay on HCT-116 colon. Also, the growth is 79.7% with HCC-2998 colon and 62.1% with KM12 colon.
On to `COc1cc(/C=C2\CCCC3C2=Nc2ccccc2NC3c2cc(OC)c(OC)c(OC)c2)cc(OC)c1OC` (configuration not stated), for which the growth was 23.9% with T-47D breast; -16.4% (active) with BT-549 breast; 3.26% (active) with MDA-MB-435 melanoma; 5.74% (active) in the assay on SW-620 colon; 36.9% in the assay on MCF7 breast; -58.4% (active) in the assay with HCT-116 colon. Besides, the growth is -60.2% (active) in the assay on HCC-2998 colon and -65.3% (active) with KM12 colon.
Turning to `O=C1CSC(=S)N1/N=C/c1ccc(Cl)s1`, the growth in the assay on T-47D breast was 102%; in the assay on BT-549 breast, 102%; in the assay with MDA-MB-435 melanoma it was 106%; with SW-620 colon, 108%; in the assay on MCF7 breast, 101%; in the assay with HCT-116 colon, 107%. The growth was 99.8% with HCC-2998 colon and 97.5% in the assay with KM12 colon.
`O=C1CCn2c1c(O)c1ccccc1c2=O`: the growth in the assay with T-47D breast was 94.5%; in the assay with BT-549 breast it was 113%; with MDA-MB-435 melanoma, 99.5%; in the assay on SW-620 colon, 101%; with MCF7 breast, 94.8%; in the assay on HCT-116 colon, 107%. For the same compound, the growth in the assay with HCC-2998 colon and with KM12 colon was 109% throughout.
As to `COc1cc(-c2nc3ccccc3o2)cc(CN2CCCCC2)c1O`, the growth in the assay with T-47D breast is 86.6%; in the assay with BT-549 breast, 67.2%; in the assay with MDA-MB-435 melanoma, -79.9% (active); in the assay with SW-620 colon, 64.6%; with MCF7 breast, 50.8%; with HCT-116 colon it was 57.2%. Moreover, the figures for the growth in the assay on HCC-2998 colon and in the assay on KM12 colon were 97.7% and 44.9%, respectively.

The values above are taken from PubChem BioAssay (NCI).
